Test results: PubChem BioAssay AID493008 (The Scripps Research Institute Molecular Screening Center, 2010)
Among all 340,000 compounds or so, about 800 (0.24%) were called active. This is one part of a sample in which actives are shown more often than they occur. A number with no mark means an inactive call.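 How the source made its calls: active means activation above the mean over all tested compounds plus 3 SD (cut at about 30% in these data); inactive means the rest.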

Molecular target: Troponin I, cardiac muscle (Homo sapiens) + Troponin T, cardiac muscle (Homo sapiens) + Troponin C, slow skeletal and cardiac muscles (Homo sapiens) (UniProt P19429+P45379+P63316)
Assay: calcium sensitizers of cardiac thin filaments – biochemical, IANBD-TnC fluorescence, EC20 calcium, primary screen (AID 493008);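 further: rise in fluorescence read as greater calcium sensitivity of cardiac thin filaments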
Settings: IANBD-labeled TnC RTF fluorescence at EC20 calcium; at 7.2 µM; stronger effect = higher value

SMILES	activation
CCCCC(=O)N/N=C/c1c(O)n(CC)c(=S)n(CC)c1=O	93.2% (active)
CN1CCc2cc3c(cc2[C@H]1[C@@H]1OC(=O)c2c1ccc1c2OCO1)OCO3	0.04%
O=C(N/N=C/c1c(O)n(Cc2ccccc2)c(=O)[nH]c1=O)c1ccccc1	0.31%
COc1ccccc1N=C1SCCCN1C	-2.56%
Cn1c(O)c(C=NCCCC(=O)O)c(=O)n(C)c1=O	2.93%
